# Hits are enriched below; roughly 4.1% of the tested compounds scored in any of these assays.
# GRIN3A LBD mod: binders of NR3A ligand-binding domain, primary screen, biophysical, differential scanning fluorimetry, uHTS | 340,000 tested, 2.5% active | AID 1259313, 2017 | Glutamate receptor ionotropic, NMDA 3A (GRIN3A) ligand-binding domain | Tm shift relative to glycine control, % at 25 µM | NR3A LBD differential scanning fluorimetry, Tm shift; 0% = protein alone, 100% = glycine-bound protein;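 active means melting temperature shift of at least 10% of the positive control shift, at one fixed dose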
# p-CIP stab down: p/CIP-EGFP fusion destabilizers, primary screen, fluorescence, F442A cells; Q05BA5; 16 h; decrease of EGFP signal, % at 10 µM; 290,000 tested, 0.01% active; AID 1984, 2009;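 active means EGFP signal decrease of at least 30% at 10 µM or well 3 SD below plate mean, unless failing retest; inactive means the rest, including hits failing retest or dose response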
# FAS-TE inh: FAS thioesterase domain inhibitors, primary screen, biochemical, fluorescence intensity, uHTS; Fatty acid synthase (Homo sapiens), P49327; recombinant FAS-TE, OMFH fluorogenic substrate, fluorescence endpoint; inhibition, % at 15 µM; 360,000 tested, 0.67% active;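 active means compounds whose normalised, plate-corrected inhibition of enzyme fluorescence in the single-dose primary screen is 50% or more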;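 further: 0% = DMSO with enzyme and 100% = substrate without enzyme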
# MIN6 prolif-1: inducers of MIN6 beta-cell proliferation, primary screen, ATP luminescence, uHTS | MIN6 cells proliferation, ATPlite luminescence, 48 h; cells starved in 0.2% serum; 100% = growth in 10% serum | proliferation, % at 10 µM | 330,000 tested, 0.29% active;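 active means compounds whose signal lies at least 3.5 SD above the mean of all wells on their plate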;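 further: 0% = DMSO-treated cells in low-serum medium and 100% = 10% serum control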
# MPTP block: mitochondrial permeability transition pore inhibitors, primary screen, biochemical, isolated mouse mitochondria, absorbance | Ca2+ swelling absorbance, 30 min | inhibition, % at 10 µM | 360,000 tested, 1.4% active | AID 602449, 2012;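 active means inhibition of 50% or more, scaled per plate between neutral and stimulator controls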;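 further: 0% = DMSO wells given calcium and 100% = 1 mM EGTA wells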
# MIN6 prolif-2: inducers of beta-cell proliferation in MIN6, confirmation, MIN6 cells, mouse. 920 tested, under 10 active. ATPlite luminescence, 48 h; cells kept in 0.2% serum; scaled between 0.2% and 10% serum. shares compounds with MIN6 prolif-1. proliferation increase, % at 50 µM;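 active means proliferation increase above 40% at any of the four tested concentrations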
# An asterisk follows results filed as active; . = no result given.
SMILES,GRIN3A LBD mod,p-CIP stab down,FAS-TE inh,MIN6 prolif-1,MPTP block,MIN6 prolif-2
CCOC(=O)/C(C(=Nc1ccccc1)Nc1ccccc1)=C(\C)O,-0.5,3.8,5.1,7.0*,0.4,-5.2
CC(C)(C)NC(=S)NNC(=O)[C@H]1C[C@@H]1c1ccccc1,-1.0,-14.6,-9.1,-1.8,3.3,.
CNc1nc(Oc2ccc(=O)n(C)n2)nc(N2CCOCC2)n1,-2.5,1.3,-3.0,10.8*,0.2,-1.6
CCC(=O)Nc1c(OC(=O)CC)ccc2c(C)cc(=O)oc12,1.3,10.0,-7.8,13.3*,-1.2,2.0
CC1CCN(C(=O)CCc2ccc(S(=O)(=O)NC(C)(C)C)cc2)CC1,5.2,5.3,-5.2,7.5*,1.6,-2.0
NC(c1csc(Nc2ccccn2)n1)C1CCCCC1 (stereo not given),.,.,1.9,.,2.1,.
CCOC(=O)C1(CC)NC(c2cccc(F)c2)C2C(=O)N(CC)C(=O)C21 (stereo not given),-3.2,-1.9,-8.6,7.2*,-0.1,3.9
OC(c1ccccc1)(c1nc(/C=C/c2ccc(C(F)(F)F)cc2)cs1)C(F)(F)F (stereo not given),.,.,46.8,.,1.5,.
O=C(Nc1ccc(Br)cc1)C1CC(O)CN1C(=O)OCc1ccccc1 (stereo not given),-0.3,-15.0,3.0,10.8*,-2.9,-4.9
CNC(=S)N(CCc1c(C)[nH]c2ccc(C)cc12)Cc1cccnc1,2.8,1.5,-3.0,12.6*,0.2,-4.5
CCCCc1n[nH]c2c1/C(=N/OCC)CC(C)(C)C2,0.5,-13.2,8.6,9.1*,6.1,-6.3
CN(Cc1ccccc1)S(=O)(=O)c1ccccc1Br,4.7,.,12.0,.,-0.7,.
CC(C)Oc1ccc(S(=O)(=O)N2CCCCC2)cc1NC(=O)C1=COCCO1,3.3,.,10.8,9.2,-0.6,.
CCOC(=O)N1CCN(C(=O)CSc2nnc(-c3cccc(OC)c3)o2)CC1,-1.9,0.4,-5.1,-2.2,-2.0,.
CCn1c(=O)c2cc(C(=O)N(C)c3cc(C)ccc3OC)sc2c2ccccc21,-0.9,-1.4,21.5,-3.1,3.4,.
CC(C)(C)n1nc2c(c1NC(=O)COc1ccc(Cl)cc1)CS(=O)(=O)C2,-0.3,0.6,5.5,2.2,-2.2,.
COc1ccc(CNC(=O)CN(CCC(C)C)S(=O)(=O)c2ccc3c(c2)OCCO3)cc1,153.6*,3.9,8.8,5.3*,2.2,-5.6
N#CCc1ccc(Oc2ncccn2)cc1,1.6,-12.8,-6.6,8.4*,0.5,-0.2
Fc1ccccc1-c1nc(NCc2ccco2)c2ccccc2n1,-5.8,2.1,16.7,-0.5,4.8,.
CC(C)(Oc1ccc(Cl)cc1)C(=O)Nc1c2c(nn1C(C)(C)C)CS(=O)(=O)C2,0.8,.,-1.2,15.2*,-0.5,2.6
COc1ccc(OC)c(C(=O)CSc2nccc(-c3ccc(Br)cc3)n2)c1,-2.8,3.1,30.9,5.6*,2.4,-3.1
CCSc1nc(N)c(C#N)c(-c2ccco2)c1C#N,-5.4,-5.1,16.1,14.5*,-5.6,4.7
Cc1ccsc1/C=N/NC(=O)CNC(=O)c1cccc([N+](=O)[O-])c1C,0.2,-12.3,5.8,8.1*,1.1,-1.8
Cc1ccc(S(=O)(=O)Nc2ccccc2NS(=O)(=O)c2ccc(C)cc2)cc1,.,.,11.7,.,14.7,.
COc1ccc(CCNC(=O)CN2c3cccc4cccc(c34)S2(=O)=O)cc1,0.8,.,1.5,13.4*,-1.7,5.4
SMILES,GRIN3A LBD mod,p-CIP stab down,FAS-TE inh,MIN6 prolif-1,MPTP block,MIN6 prolif-2
COC(=O)c1ccsc1NC(=O)c1ccco1,0.9,-1.7,-0.7,11.1*,0.8,6.0
CCn1c(=O)c2cc(C(=O)N(C)c3ccc(OC)cc3OC)sc2c2ccccc21,-2.2,-12.3,22.5,6.7*,3.9,-6.2
Cc1ccc(F)cc1NC(=O)Nc1cc(C(C)(C)C)nn1C,0.0,6.5,-7.6,6.9*,2.4,-2.8
O=c1cc(-c2ccc(O)cc2)oc2cc(O)c(C3OC(CO)C(O)C(O)C3O)c(O)c12 (stereo not given),-0.7,-16.9,-4.0,9.0*,0.2,-1.1
CS(=O)(=O)N1CCc2cc(S(=O)(=O)Nc3ccc4c(c3)OCCO4)ccc21,7.2,-6.5,-1.6,1.9,11.7,.
CCOC(=O)c1ccccc1NC(=O)c1cccs1,0.9,-8.2,9.8,7.4*,2.3,3.9
CC(=O)Nc1ccc(S(=O)(=O)NCCOc2ccc(Cl)cc2C)cc1,-3.7,0.5,0.4,-0.5,0.0,.
Oc1ccc(Cl)cc1CNCc1ccc(Cl)cc1,-1.2,.,0.7,-6.2,0.2,.
O=S1(=O)N[C@@H](Cc2ccccc2)COc2cccc(N3CCC[C@H]3CO)c21,.,.,-2.1,.,1.6,.
CN(Cc1ccc(F)cc1)C(=O)c1cccc(S(=O)(=O)NCc2ccccc2)c1,0.3,.,8.7,-1.5,0.7,.
Cc1c(C(=O)OCC(=O)Nc2c(C)n(C)n(-c3ccccc3)c2=O)oc2ccccc12,0.4,-9.8,9.0,-0.9,2.3,.
C=CCOn1c(=O)c(-c2ccc(F)cc2)[n+]([O-])c2ccccc21,1.6,-7.1,-1.2,10.7*,0.1,2.6
O=C(c1[nH]c(C(F)(F)F)nc1-c1ccccc1)N1CCC2(CC1)C(=O)NCN2c1ccccc1,.,.,-8.1,.,-1.0,.
O=C(NCCC1CCCCN1S(=O)(=O)c1ccccc1)C(=O)NC1CC1 (stereo not given),-1.9,.,-7.0,11.9*,-0.4,-1.3
COc1ccc2c(COC(=O)c3ccc(C)c(S(=O)(=O)N4CCOCC4)c3)cc(=O)oc2c1,-0.3,.,35.5,.,-2.0,.
O=C(COC(=O)c1ccc2[nH]c3c(c2c1)CCCC3)Nc1ccccc1Cl,12.6*,-9.1,-3.0,9.6*,-0.2,-0.9
CCOC(=O)C1=C(COC(=O)/C=C/c2ccccc2)NC(=O)NC1C (stereo not given),-3.4,.,-2.6,11.6*,-1.6,4.7
COc1ccc(/C=N/n2cnc3c([nH]c4ccccc43)c2=O)cc1COc1ccccn1,.,-1.8,.,8.3*,.,3.0
COc1ccccc1Cn1c(=S)[nH]c2cc(C(=O)N3CC(C)CC(C)C3)ccc2c1=O (stereo not given),.,.,4.4,.,0.8,.
COc1ccc(/C=C/C(=O)OCC(=O)NC2CCCC2)cc1OC,-0.2,.,-5.3,10.8*,-1.2,4.4

# Screening results deposited in PubChem BioAssay by Sanford-Burnham Center for Chemical Genomics.
